# This excerpt belongs to a sample that is enriched for hits.
# Pf Dd2 growth: blocks in vitro growth of P. falciparum Dd2; actives 4.3% (n = 120,000); P. falciparum Dd2 growth, SYBR Green, 72 h; Potency, µM (top dose mostly 28.9 µM), inactives show at the top dose activity, negative = inhibition, usual class: inhibitors; AID 1347417; active = well fitted inhibition curve with a large enough effect;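 also: plate controls were DMSO vehicle for no effect and reference drug for full effect; nearly all actives have a fitted effect of over 65% in size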
#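 Readout: SYBR Green fluorescence, 485 nm excitation, 535 nm emission, after ~16 h lysis at 37C. Before that, Dd2-infected red cells (2.5% hematocrit) grew 72 h with compound, 29 uM top final concentration.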
# * = called active by the depositor; i = inactive; [ ] = another dose, or the depositor's remark. Potency is read from the fitted curve at half-maximal effect.
SMILES,Pf Dd2 growth
CCN1C(=O)CCN(S(=O)(=O)c2ccccc2)CC12CCOCC2,22%
CCOc1cccc(-c2noc(-c3nnn4c3COC(c3ccc(Cl)cc3)C4)n2)c1 (stereo not given),-16%
CN(C)c1nc2c(c(=O)[nH]1)CCN(Cc1ccc(OC(F)(F)F)cc1)CC2,9%[5.79 µM]
COc1ccccc1NC(=O)N(Cc1ccc2c(c1)OCO2)C1CCN(Cc2ccccc2)CC1,11µM*
COC(=O)[C@@H]1Cc2c([nH]c3ccccc23)[C@H]2C[C@@H](NCc3cccnc3)C[C@@H](c3ccccc3)N21,-23%
CCOc1ccc(-c2oc3ccccc3c(=O)c2O)cc1OCC,10µM*
O=C(c1cc(-c2cccc(C(F)(F)F)c2)c2nncn2n1)N1CCN(c2ncccn2)CC1,5%
Cc1cccc(C(=O)N[C@H]2CN(CCS(C)(=O)=O)C[C@@H]2C(C)C)c1,-17%
CC1CCC(NC(=O)Cn2ncc3c4ccccc4n(Cc4ccc(F)cc4)c3c2=O)CC1 (stereo not given),-8%
CC(C)c1nnc(C2CN(C(=O)Cc3ccc(Br)cc3)CC23CCOCC3)o1 (stereo not given),13%
CCCC(NC(C)=O)c1nc(CC(N)=O)nn1-c1ccc(F)cc1F (stereo not given),0%
Cc1ncc2c(c1CNC(=O)c1ccccc1-c1ncc[nH]1)CCNC2,-15%
Cc1ccc(OC2(C(=O)O)CCN(C(=O)C3CCOCC3)CC2)cc1,-8%
Cc1nn(-c2ccc(C(F)(F)F)cc2)c(C)c1[C@@H]1C=C[C@@H](NC(=O)NC(C)C)C1,i
COc1cc(OC)c(Nc2c3c(nc4nc(-c5cccs5)nn24)CCCC3)cc1Cl,11µM*
CN(C)c1cc(N2CCCC(NC(=O)c3cccn3C)C2)ncn1 (stereo not given),34%[5.79 µM]
O=C(Nc1ccccc1)O[C@@H]1CO[C@H]2[C@@H]1OC[C@@H]2n1nnnc1-c1ccc2c(c1)OCCO2,3%
COCCN1C(=O)[C@H]2CN(Cc3ccc(OC)c(OC)c3OC)C[C@H]2C1=O,i
O=C(CN1CCn2nc(C(O)CO)cc2C1)Nc1ccc(Cl)cn1 (stereo not given),-18%
Cc1ccc(C)c(CN2C(=O)c3ccccc3S(=O)(=O)c3ccc(C(=O)N4CCN(c5ccccc5)CC4)cc32)c1,5.6µM*
O=C(OCc1ccccc1)N1CCC2(CC1)C(=O)NN=C2c1ccccn1,i
Cc1ccc(N2CCN(S(=O)(=O)c3cc(Br)cc4c3N(C(=O)C3CC3)CC4)CC2C)cc1 (stereo not given),i
COCC1CN(C)CC12CCN(S(=O)(=O)c1cccs1)CC2 (stereo not given),3.5µM*
O=C(NCC1CC1)c1cccc(OC2CN(C3CCSCC3)C2)c1,-9%
CN(CCCc1nccn1C)C(=O)c1cn(CCC2CCCCN2)nn1 (stereo not given),-19%
SMILES,Pf Dd2 growth
N#Cc1ccc(CN2CCCCCCNC(=O)CC2c2ccccc2)cc1 (stereo not given),i
OCCC1CN(c2nccc(-c3ccccn3)n2)CCN1Cc1ccoc1 (stereo not given),-11%
Cc1cc(C)cc(NC(=O)c2cc(S(=O)(=O)N3CCCCC3)c[nH]2)c1,28%
COc1ccc(OC)c(CCNC(=O)c2c(C)oc3ncn(C)c(=O)c23)c1,-19%
CN1Cc2cccn2CC1CNC(=O)c1ccccc1 (stereo not given),11µM*
CCOC(=O)c1cc(C)n(CC(=O)N2CCCOCCNC(=O)CC2)c1C,26%
COc1cccc(OC)c1-c1c(-c2ccccc2)ncn1CCCSC,10µM*
CN(C(=O)CN1C(=O)NC2(CCOCC2)C1=O)C1CCCCC1,13%
CCc1ccc2nc(N(Cc3cccnc3)C(=O)c3ccc(C#N)cc3)sc2c1,8.9µM*
COc1ccc(C2=C(C(C)=O)Sc3nnc(-c4ccc(Cl)cc4)n3N2C(C)=O)cc1OC,1.4µM*
COc1ccc(N2CCN(CCCNC(=O)Cn3c(-c4cccs4)cc4ccccc43)CC2)cc1,11µM*
CCc1nc2c(c(-c3ccc(OC)cc3)n1)CCN(C(=O)c1ccccn1)CC2,19%
CN(C)C(=O)c1ccc(OC2CCN(C(=O)C3CCCC3)CC2)nc1,19%
O=C(N1CCN(Cc2ccc(Cl)c(Cl)c2)CC1)C12CNCC1CNC2 (stereo not given),i
CN(C)Cc1cn2c(=O)n(C)cc(-c3ccc(F)c(Cl)c3)c2n1,2.5µM*
COc1cccc(CN2CCCC(Nc3cc(N)ncn3)C2)c1 (stereo not given),-19%
CCc1nc(SC)ncc1C(=O)N1CCN(c2cc(Cl)ccc2C)CC1,i
COc1ccc(-c2nc(CN3CCN(CCO)CC3)c(C)o2)c2ccccc12,11µM*
COc1cccc(N2C(=O)NC(=NC3CCCCC3)C23CCCN(C(=O)c2ccccc2)C3)c1 (stereo not given),15%
